Source: PubChem BioAssay AID1159580 (chemical genetic matrix, 2015)
Where “and” joins values, the source holds several entries; their conditions need not be identical. Equal values may be shown once. Screen size: about 5,500 compounds; about 2,000 (36%) were called active. About 18% were inconclusive and are not listed. Rule as the data show it: active = normalized growth mostly below about 0.91 (no sharp cut-off); inconclusive = no clear call, values can overlap the other calls; inactive = mostly above about 0.92. The list shows a part of the results.

Test: chemical genetic growth profiling, strain panel (AID 1159580);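 also: tested at 20 µM; growth read once vehicle control cultures reached saturation at 30 °C; 1 = growth at the plate median or of vehicle wells; lower values mean less growth of the strain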
Settings: S. cerevisiae deletion strains, growth OD

Measured: normalized growth

CCCN1C[C@H](CSC)C[C@@H]2c3cccc4[nH]cc(c34)C[C@H]21
inactive: locus YAL013W, strain DEP1, stronger effect = lower value 0.997 | locus YAL021C, strain ccr4, stronger effect = lower value 0.978 | locus YAL026C, strain drs2, stronger effect = lower value 1.02 | locus YAL030W, strain snc1, stronger effect = lower value 1.02 | locus YBL061C, strain skt5, stronger effect = lower value 1.01 | locus YBR009C, strain hhf1, stronger effect = lower value 1.02 | locus YBR021W, strain FUR4, stronger effect = lower value 0.965 | locus YBR023C, strain chs3, stronger effect = lower value 0.998 | locus YBR171W, strain sec66, stronger effect = lower value 1.02 | locus YBR229C, strain ROT2, stronger effect = lower value 1 | locus YBR231C, strain swc5, stronger effect = lower value 1.01 | locus YBR279W, strain paf1, stronger effect = lower value 0.996 | locus YCL011C, strain gbp2, stronger effect = lower value 1.02 | locus YCL016C, strain dcc1, stronger effect = lower value 1.01 | locus YCL029C, strain bik1, stronger effect = lower value 1.02 | locus YCL069W, strain vba3, stronger effect = lower value 1.01 | locus YCR088W, strain abp1, stronger effect = lower value 1.01 | locus YDL005C, strain med2, stronger effect = lower value 0.994 | locus YDL035C, strain GPR1, stronger effect = lower value 0.992 | locus YDL040C, strain nat1, stronger effect = lower value 0.996 | locus YDL074C, strain BRE1, stronger effect = lower value 0.975 | locus YDL101C, strain DUN1, stronger effect = lower value 0.992 | locus YDL134C, strain PPH21, stronger effect = lower value 1.01 | locus YDL185W, strain tfp1, stronger effect = lower value 1.02 | locus YDL192W, strain arf1, stronger effect = lower value 1.02 | locus YDR001C, strain nth1, stronger effect = lower value 1.01 | locus YDR069C, strain doa4, stronger effect = lower value 0.994 | locus YDR101C, strain arx1, stronger effect = lower value 1 | locus YDR137W, strain rgp1, stronger effect = lower value 1.1 | locus YDR150W, strain NUM1, stronger effect = lower value 0.989 | locus YDR159W, strain sac3, stronger effect = lower value 0.989 | locus YDR162C, strain NBP2, stronger effect = lower value 0.97 | locus YDR195W, strain ref2 1.03 | locus YDR297W, strain sur2, stronger effect = lower value 1.01 | locus YDR318W, strain mcm21, stronger effect = lower value 1.03 | locus YDR334W, strain swr1, stronger effect = lower value 1.02 | locus YDR335W, strain msn5, stronger effect = lower value 1.02 | locus YDR388W, stronger effect = lower value 1.02 | locus YDR392W, strain spt3, stronger effect = lower value 1.02 | locus YDR502C, strain sam2, stronger effect = lower value 1.01 | locus YEL003W, strain gim4, stronger effect = lower value 1.01 | locus YEL037C, strain rad23, stronger effect = lower value 1.01 | locus YEL061C, strain CIN8 (second series), stronger effect = lower value 1.02 | locus YEL061C, strain CIN8, stronger effect = lower value 0.999 | locus YER015W, strain faa2, stronger effect = lower value 1.01 | locus YER016W, strain bim1, stronger effect = lower value 1.02 | locus YER110C, stronger effect = lower value 1.02 | locus YER111C, strain swi4, stronger effect = lower value 1.01 | locus YER155C, strain BEM2 (second series), stronger effect = lower value 0.999 | locus YER155C, strain BEM2, stronger effect = lower value 1 | locus YER167W, strain BCK2, stronger effect = lower value 1 | locus YFR010W, strain ubp6, stronger effect = lower value 0.987 | locus YGL078C, strain dbp3, stronger effect = lower value 1.01 | locus YGL086W, strain mad1, stronger effect = lower value 1.02 | locus YGL167C, strain pmr1, stronger effect = lower value 1.02 | locus YGL173C, strain kem1, stronger effect = lower value 1 | locus YGL227W, strain vid30, stronger effect = lower value 1.01 | locus YGL240W, strain doc1, stronger effect = lower value 0.991 | locus YGL248W, strain PDE1, stronger effect = lower value 0.998 | locus YGL253W, strain hxk2, stronger effect = lower value 1.01 | locus YGR078C, strain PAC10, stronger effect = lower value 0.988 | locus YGR135W, strain pre9, stronger effect = lower value 0.985 | locus YGR229C, strain SMI1, stronger effect = lower value 0.984 | locus YGR252W, strain gcn5, stronger effect = lower value 1.06 | locus YHR013C, strain ard1, stronger effect = lower value 1 | locus YHR027C, strain rpn1, stronger effect = lower value 1.02 | locus YHR030C, strain SLT2, stronger effect = lower value 1.01 and 1.02 | locus YHR079C, strain IRE1 (second series), stronger effect = lower value 1.01 | locus YHR079C, strain IRE1, stronger effect = lower value 1.04 | locus YHR094C, strain hxt1, stronger effect = lower value 1.02 | locus YHR129C, strain ARP1, stronger effect = lower value 1 | locus YHR142W, strain chs7, stronger effect = lower value 1.02 | locus YHR200W, strain rpn10, stronger effect = lower value 1.01 | locus YIL066C, strain RNR3, stronger effect = lower value 1.01 | locus YIL073C, strain SPO22, stronger effect = lower value 1.08 | locus YIL125W, strain kgd1, stronger effect = lower value 1 | locus YIR030C, strain dcg1, stronger effect = lower value 1.01 | locus YJL092W, strain hpr5, stronger effect = lower value 1.01 | locus YJL095W, strain BCK1 (second series), stronger effect = lower value 1.01 | locus YJL095W, strain BCK1, stronger effect = lower value 0.975 and 1.04 | locus YJL115W, strain asf1, stronger effect = lower value 1.02 | locus YJL129C, strain trk1, stronger effect = lower value 1.03 | locus YJL134W, strain LCB3, stronger effect = lower value 0.993 | locus YJL154C, strain vps35, stronger effect = lower value 1.01 | locus YJL164C, strain tpk1, stronger effect = lower value 1.01 | locus YJL166W, strain qcr8, stronger effect = lower value 1.01 | locus YJL168C, strain set2, stronger effect = lower value 1.03 | locus YJL187C, strain SWE1 (second series), stronger effect = lower value 1 | locus YJR043C, strain POL32, stronger effect = lower value 1 | locus YJR066W, strain TOR1, stronger effect = lower value 0.985 | locus YJR075W, strain HOC1, stronger effect = lower value 0.98
